Compounds without any hit were thinned out: in the full panel of roughly 79,000, 15% have a hit. Rule as the data show it: active = growth inhibition above about 70%; inactive = the rest.
How the values were obtained:
[1] = NCI Yeast Anticancer Drug Screen. Data for the rad50 strain (AID 155);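 also: 0% = growth of vehicle-only cultures of the same strain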; conditions: S. cerevisiae rad50 strain growth inhibition; at 50.0 µM; active compounds read high
In short: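 A DNA repair-deficient yeast mutant serves as the test organism; compound-induced growth inhibition is calculated against vehicle-treated cells.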

[2] = NCI Yeast Anticancer Drug Screen. Data for the mec2-1 strain (AID 157); conditions: S. cerevisiae mec2-1 strain, at 50.0 µM, active compounds read high
In short: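 Mutant yeast (mec2-1) grown with compound; growth inhibition relative to vehicle control reported.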

[3] = NCI Yeast Anticancer Drug Screen. Data for the sgs1 mgt1 strain (AID 161);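 also: 0% = growth of cultures given vehicle only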; conditions: S. cerevisiae sgs1 mgt1 strain, at 50.0 µM, active compounds read high
In short: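 Growth of a repair-deficient yeast mutant was monitored after compound treatment and expressed as inhibition relative to vehicle-treated cultures.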

[4] = NCI Yeast Anticancer Drug Screen. Data for the cln2 rad14 strain (AID 165);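 also: 0% = growth equal to vehicle treated cultures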; conditions: S. cerevisiae cln2 rad14 strain, at 50.0 µM, active compounds read high
In short: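 Readout is yeast growth inhibition versus vehicle-treated controls, using a strain with cln2 and rad14 alterations exposed to compound.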

[5] = NCI Yeast Anticancer Drug Screen. Data for the bub3 strain (AID 167); conditions: S. cerevisiae bub3 mutant strain, at 50.0 µM, active compounds read high
In short: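 Inhibition values come from growth of compound-treated mutant yeast normalised to vehicle-treated controls.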

[6] = NCI Yeast Anticancer Drug Screen. Data for the mlh1 rad18 strain (AID 175); conditions: S. cerevisiae mlh1 rad18 strain growth inhibition; at 50.0 µM; active compounds read high
In short: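 Genetically defined yeast (DNA repair-deficient) exposed to compounds; growth inhibition determined relative to vehicle.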

Measured: growth inhibition

Cc1cccc(N=C2NC(=O)C(CC(=O)Nc3ccccc3Cl)S2)c1 (stereo not given)
inactive: [1] -16.8% | [2] -35.8% | [3] 12.8% | [4] 7.45% | [5] 0.95% | [6] -1.55%

CC(=O)Nc1ccc(F)c(N)c1
inactive: [1] -3.2% | [2] -13.2% | [3] 8.7% | [4] -11.9% | [5] -9.1% | [6] 15.1%

CN(C)CCNCCN
inactive: [1] 4% | [2] -28.4% | [3] -6.2% | [4] -1.55% | [5] -9.75% | [6] -15.6%

COc1ccc(C(C#N)C(=O)C(=O)Nc2ccc(C)cc2C)cc1OC (stereo not given)
inactive: [1] -30.6% | [2] 19.6% | [3] 42% | [4] -22.9% | [5] 48.2% | [6] 28.8%

NC(=O)CNC(=O)CN1C(=O)c2ccccc2C1=O
inactive: [1] 9.05% | [2] -14.6% | [3] -13.1% | [4] 8.65% | [5] 2.1% | [6] -4.2%

CCOC(=O)c1ccc(CSc2ccc(N)cc2)c([N+](=O)[O-])c1
inactive: [1] -0.6% | [2] 7.15% | [3] 17.4% | [4] 11.4% | [5] 2.3% | [6] 20.2%

O=C1OC(=O)C2C1C1C=CC2C1(c1ccccc1)c1ccccc1 (stereo not given)
inactive: [1] 9.05% | [2] 4.25% | [3] 8.95% | [4] -5.65% | [5] 25.5% | [6] 7%

COc1ccc(OC)c(Cc2ccc(NC(C)=O)cc2)c1
inactive: [1] 4.75% | [2] -2.15% | [3] 3.3% | [4] -38.2% | [5] -0.75% | [6] -2.65%

Nc1ccc(S(=O)(=O)Nc2ccc([N+](=O)[O-])cn2)cc1
inactive: [1] -28.4% | [2] -43% | [3] 17.2% | [4] 17% | [5] -20.4% | [6] -15.6%

O=C(O)c1ccccc1NC(=O)C1CCCCC1
inactive: [1] 10.1% | [2] 6.8% | [3] 16.3% | [4] 0.85% | [5] -6.55% | [6] 14.5%

Cc1ccc2cc(N)ccc2c1
inactive: [1] -2.9% | [2] 8.05% | [3] 2.9% | [4] -9.85% | [5] 20.1% | [6] 23.1%

Cc1cnc(Br)c(Br)c1
inactive: [1] 2.85% | [2] 0.8% | [3] 3.45% | [4] 15.9% | [5] 5.1% | [6] 13.1%

C/C(CC(O)(C(F)(F)Cl)C(F)(F)Cl)=N\NC(N)=S
inactive: [1] 29.9% | [2] -3.05% | [3] 0.1% | [4] 20.1% | [5] -0.55% | [6] 25.2%

CC(C)(C)OC(=O)N/N=C(/N)Cc1ccc(Cl)cc1
inactive: [1] -4.05% | [2] 19.4% | [3] -6.2% | [4] -13.9% | [5] -14.2% | [6] 6.4%

CCOC(=O)NCC(=O)NCC(=O)NCC(N)=O
inactive: [1] -14.2% | [2] -19.2% | [3] -12.9% | [4] -9.65% | [5] -25.1% | [6] 7.95%

c1ccc(COc2ccc(OCc3ccccc3)cc2)cc1
inactive: [1] -1.5% | [2] 3.8% | [3] 13.1% | [4] -31.6% | [5] -10.2% | [6] 3%

O=C(CC1(O)C(=O)Nc2ccccc21)c1ccc(O)cc1O (stereo not given)
inactive: [1] 13.2% | [2] 15.4% | [3] 12.1% | [4] 26.4% | [5] 14.3% | [6] 18.6%

COc1ccc(C2OCC(COC(C)=O)O2)cc1OC (stereo not given)
inactive: [1] -11% | [2] 6.4% | [3] 1.2% | [4] -17.9% | [5] 26.5% | [6] 10.4%

O=c1ccc2cc3ccoc3c(OCCOCCOCCOCCOc3c4occc4cc4ccc(=O)oc34)c2o1
inactive: [1] 14.7% | [2] 17.4% | [3] 11.4% | [4] -17.2% | [5] 3.5% | [6] 26.8%

CCCCCOC(=O)c1cccnc1
inactive: [1] -8.75% | [2] -16.1% | [3] -15% | [4] -0.2% | [5] 0.7% | [6] -1.5%
